Experimental findings from PubChem BioAssay (NCI) are described below.

Experiment [1] in a line: NCI Yeast Anticancer Drug Screen. Data for the rad50 strain (AID 155).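 Note: 0% = growth of vehicle-only cultures of the same strain.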 The conditions noted are these: S. cerevisiae rad50 strain growth inhibition; at 50.0 µM; active compounds read high. The gist of the method:
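Inhibition values express reduced yeast growth in compound-treated cultures relative to vehicle-treated controls.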

Experiment [2] is described as follows: NCI Yeast Anticancer Drug Screen. Data for the mec2-1 strain (AID 157). The note with it: S. cerevisiae mec2-1 strain, at 50.0 µM, active compounds read high. The procedure, abridged: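 Mutant yeast (mec2-1) grown with compound; growth inhibition relative to vehicle control reported.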
Experiment [3] in a line: NCI Yeast Anticancer Drug Screen. Data for the sgs1 mgt1 strain (AID 161).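 Note: 0% = growth of cultures given vehicle only.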 The conditions noted are these: S. cerevisiae sgs1 mgt1 strain, at 50.0 µM, active compounds read high. The procedure, abridged:
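Yeast cells carrying a defined DNA-repair defect were exposed to test compounds. Growth inhibition was measured relative to vehicle-treated controls.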

Experiment [4] is described as follows: NCI Yeast Anticancer Drug Screen. Data for the cln2 rad14 strain (AID 165).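 Note: 0% = growth equal to vehicle treated cultures.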 The conditions noted are these: S. cerevisiae cln2 rad14 strain, at 50.0 µM, active compounds read high. The gist of the method: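 Readout is yeast growth inhibition versus vehicle-treated controls, using a strain with cln2 and rad14 alterations exposed to compound.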
The nature of experiment [5]: NCI Yeast Anticancer Drug Screen. Data for the bub3 strain (AID 167). The note with it: S. cerevisiae bub3 mutant strain, at 50.0 µM, active compounds read high. The procedure, abridged: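 Steps: expose the mutant yeast strain to compound; grow alongside vehicle-treated cultures; measure growth; express inhibition against the vehicle cultures.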
A short description of experiment [6]: NCI Yeast Anticancer Drug Screen. Data for the mlh1 rad18 strain (AID 175). The conditions noted are these: S. cerevisiae mlh1 rad18 strain growth inhibition; at 50.0 µM; active compounds read high. The gist of the method: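 Genetically defined yeast (DNA repair-deficient) exposed to compounds; growth inhibition determined relative to vehicle.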

Each structure is given as a SMILES string. The panel holds about 79,000 compounds, 15% with a hit somewhere; the sample as a whole holds those more often. Values without a mark were called inactive. Calls of active or inactive are those of the source. Cut-off read from the data, not from the text of the source: active = growth inhibition above about 70%; inactive = the rest. Where a SMILES comes first, the peptide text is derived from it. The star is where a group is joined. Boc = CC(C)(C)OC(=O)*; OtBu = CC(C)(C)O*

As for `CCN(CC)CCC1CC/C(=C\c2ccc(OC)cc2)C1=O` (stereo unspecified), the growth inhibition is 18.3% in experiment [1]; -4.35% in experiment [2]; 27.9% in experiment [3]; 21.1% in experiment [4]; -2.45% in experiment [5]; 21.9% in experiment [6].

With `CC(=O)Nc1ccc(S(=O)(=O)N=S(c2ccccc2)c2ccccc2)cc1`, the growth inhibition is 14.7% in experiment [1]; 3.05% in experiment [2]; 8.45% in experiment [3]; 10.8% in experiment [4]; -7.2% in experiment [5]; -0.25% in experiment [6].

Consider `CN(/N=C/c1ccccn1)C1=NCCCN1`, for which the growth inhibition in experiment [1] was -20.2%; in experiment [2], -22%; in experiment [3], -23%; in experiment [4], 5.35%; in experiment [5], -5.4%; in experiment [6] it was -27%.

In the case of `CCOC(=O)CN(c1scc(-c2ccccc2)c1C(=O)OCC)S(=O)(=O)c1ccc(C)cc1`, the growth inhibition was -15.7% in experiment [1]; -28.6% in experiment [2]; 0.05% in experiment [3]; -57.6% in experiment [4]; -2.7% in experiment [5]; 0.85% in experiment [6].

With `Cc1cc2oc3c(c2c(=O)[nH]1)C(=O)c1ccccc1C3=O`, the growth inhibition is -6.55% in experiment [1]; -1.3% in experiment [2]; -8% in experiment [3]; -17.4% in experiment [4]; -21.8% in experiment [5]; -5.85% in experiment [6].

Consider `COCc1ccc(C(C)(C)CC(C)(C)C)cc1`, for which the growth inhibition in experiment [1] is 32.6%; in experiment [2], 8.4%; in experiment [3], -0.1%; in experiment [4], 13.6%; in experiment [5], -0.45%; in experiment [6] it was -1.3%.

`CN1c2ccccc2C(=O)NC12CCN(CC1COc3ccccc3O1)CC2` (stereo unspecified): the growth inhibition in experiment [1] was 58.1%; in experiment [2], 71.4% (active); in experiment [3], 82.4% (active); in experiment [4] it was 62.9%; in experiment [5], 66.5%; in experiment [6], 66%.

As for `NS(=O)(=O)c1ccc(NC(=S)/N=C/c2c(O)c3ccccc3oc2=O)cc1`, the growth inhibition in experiment [1] is 6.2%; in experiment [2], -4.45%; in experiment [3], 16.3%; in experiment [4], -18.9%; in experiment [5] it was -10.4%; in experiment [6], 12.6%.

With `CCOC(C#CC(C)=O)OCC`, the growth inhibition in experiment [1] is 31.1%; in experiment [2], 31.3%; in experiment [3] it was 22.9%; in experiment [4], 6.65%; in experiment [5], 46%; in experiment [6], 47.9%.

Turning to `Cc1c2ccnc(C#N)c2c(C)c2c1[nH]c1ccccc12`, the growth inhibition is -19.8% in experiment [1]; 3% in experiment [2]; -16.9% in experiment [3]; -13.3% in experiment [4]; 12.8% in experiment [5]; 7.5% in experiment [6].

For `CCCCCCCN(CCCCCCC)CC(O)c1c(OC)c2ccccc2c2ccccc12` (stereo unspecified), the growth inhibition in experiment [1] was 94.8% (active); in experiment [2], 34.4%; in experiment [3] it was 96.2% (active); in experiment [4] it was 93% (active); in experiment [5] it was 24.9%; in experiment [6], 93.7% (active).

Consider `Cc1ccc(S(=O)(=O)OCC(F)(F)C(F)(F)C(F)(F)CO)cc1`, for which the growth inhibition in experiment [1] was 19.1%; in experiment [2] it was 3.3%; in experiment [3], 22.2%; in experiment [4], -15.6%; in experiment [5], 3.85%; in experiment [6] it was -15.5%.

`CSc1nc(NC2OCC(OC(C)=O)C(OC(C)=O)C2OC(C)=O)c(N=C(C)C(C)=O)c(=O)[nH]1` (stereo unspecified): the growth inhibition in experiment [1] is -3.9%; in experiment [2] it was 17.7%; in experiment [3], 15.2%; in experiment [4], 4.95%; in experiment [5], 3.05%; in experiment [6], 12.8%.

With `CN(Cc1cnc2nc(N)nc(N)c2n1)c1ccc(C(=O)NC(CCC(=O)OC(C)(C)C)C(=O)O)cc1` (stereo unspecified), the growth inhibition in experiment [1] was 13.7%; in experiment [2], 32.4%; in experiment [3], 4.5%; in experiment [4], -20.1%; in experiment [5], -2.55%; in experiment [6] it was -1.2%.

Turning to `CCCCCCC(O)C/C=C/CCCCCC/C(C(=O)OC)=C(/O)C(=O)OCC` (stereo unspecified), the growth inhibition in experiment [1] is 3.3%; in experiment [2] it was -3.35%; in experiment [3], 11.5%; in experiment [4], -27.6%; in experiment [5] it was -6.7%; in experiment [6], 1.1%.

Turning to `CC1(C)C=C(O)C=C(O)C1`, the growth inhibition was 14.2% in experiment [1]; 2.8% in experiment [2]; 17.4% in experiment [3]; -2.25% in experiment [4]; 6.55% in experiment [5]; 2.5% in experiment [6].

For `CC(C)(C)OC(=O)CC(NC(=O)OC(C)(C)C)C(=O)NC(Cc1ccccc1)C(N)=O` (stereo unspecified) (Boc-Asp(OtBu)-Phe-NH2; configuration not given here), the growth inhibition in experiment [1] was -23.1%; in experiment [2] it was 6.85%; in experiment [3] it was -3.85%; in experiment [4], 35.5%; in experiment [5] it was 13.5%; in experiment [6], -11.3%.

Turning to `CS(=O)(=O)CCC(Nc1ccc([N+](=O)[O-])cc1[N+](=O)[O-])C(=O)O` (stereo unspecified), the growth inhibition is 4.7% in experiment [1]; 6.1% in experiment [2]; 22.1% in experiment [3]; 4.25% in experiment [4]; 5.6% in experiment [5]; -11.7% in experiment [6].

As to `CCCS(CCC)=NS(=O)(=O)c1ccc(C)cc1`, the growth inhibition in experiment [1] is -6.75%; in experiment [2] it was -0.7%; in experiment [3], 0.6%; in experiment [4] it was -0.8%; in experiment [5], 11.6%; in experiment [6], -9.65%.

As for `O=[N+]([O-])c1ccc(Sc2c3ccccc3nc3cc(Cl)ccc23)cc1`, the growth inhibition was -32.2% in experiment [1]; -18.3% in experiment [2]; -18.5% in experiment [3]; 9.3% in experiment [4]; -20.3% in experiment [5]; -28.9% in experiment [6].

Take `CC1(C)CC(=O)C(/C=N/C(=S)NC2CCCCC2)=C(O)C1`: the growth inhibition was -13.2% in experiment [1]; -20.1% in experiment [2]; -31.5% in experiment [3]; 10.6% in experiment [4]; -7.7% in experiment [5]; -8% in experiment [6].
